# Test results as given in PubChem BioAssay.
# Potency and affinity values are given separately. Records with an inconclusive call do not appear. A call without a number means that no potency is given here. Calls of active or inactive are those of the source. How the calls were made is not given here.
# Test: general cell-killing toxicity readout – plate reader, dry powder samples, cytotoxicity control for PAX8 inhibitor project, dose response (AID 743021)
# Details: cell line, non-specific cytotoxicity counter-screen; series mostly up to 35 µM
row,SMILES,outcome
1,Cc1ccc(S(=O)(=O)N(C)C[C@@H]2Oc3cc(C#Cc4ccncc4)ccc3S(=O)(=O)N([C@@H](C)CO)C[C@H]2C)cc1,inactive
2,C[C@H]1CN([C@@H](C)CO)C(=O)c2cccc(NC(=O)Nc3ccc(F)cc3)c2O[C@H]1CN(C)C(=O)Nc1ccc(C(F)(F)F)cc1,inactive
3,COc1ccc(-c2ccc3c(c2)[C@@H]2[C@@H](CCN2C(=O)C2CCCC2)[C@H](CO)N3C)cc1,inactive
4,C[C@@H]1CCCCO[C@H](CN(C)Cc2ccc(Cl)c(Cl)c2)[C@H](C)CN([C@@H](C)CO)C(=O)c2cc(NC(=O)Nc3ccc(F)cc3)ccc2O1,inactive
5,COc1ccccc1-c1ccc2c(c1)O[C@H](CN(C)Cc1ccc3c(c1)OCO3)[C@H](C)CN([C@@H](C)CO)S2(=O)=O,inactive
6,Cc1ccc(S(=O)(=O)N(C)C[C@@H]2Oc3c(NC(=O)c4ccc(-c5nccs5)cc4)cccc3C(=O)N([C@@H](C)CO)C[C@@H]2C)cc1,inactive
7,CCCN1[C@H](C(=O)N2CCOCC2)[C@@H](CO)[C@@H]2Cn3c(ccc(/C=C/c4ccccc4)c3=O)[C@@H]21,inactive
8,C[C@@H]1CCCCO[C@@H](CN(C)Cc2ccc(C(F)(F)F)cc2)[C@H](C)CN([C@@H](C)CO)C(=O)c2cc(NS(=O)(=O)c3ccccc3)ccc2O1,inactive
9,O=C(C[C@H]1C[C@@H]2c3cc(NC(=O)Nc4ccc(C(F)(F)F)cc4)ccc3O[C@@H]2[C@@H](CO)O1)NCCc1ccccc1,inactive
10,C[C@@H]1CN([C@@H](C)CO)C(=O)c2cc(NC(=O)c3ccccc3)ccc2O[C@@H](C)CCCCO[C@H]1CN(C)Cc1ccc(C(F)(F)F)cc1,inactive
11,CC(C)CC#Cc1ccc2c(c1)O[C@H](CN(C)S(=O)(=O)c1ccc(F)cc1)[C@H](C)CN([C@@H](C)CO)S2(=O)=O,inactive
12,C[C@@H]1CN([C@H](C)CO)C(=O)c2cc(NS(=O)(=O)c3ccc(F)cc3)ccc2O[C@@H]1CN(C)Cc1ccc(C(F)(F)F)cc1,inactive
13,O=C(Nc1cccc(F)c1)N1CCCCN2[C@@H](CO)[C@@H](c3ccc(-c4ccncc4)cc3)[C@@H]2C1,inactive
14,C[C@@H]1CCCCO[C@H](CN(C)C(=O)c2ccccc2)[C@@H](C)CN([C@@H](C)CO)C(=O)c2cc(NC(=O)Nc3ccc(C(F)(F)F)cc3)ccc2O1,inactive
15,COc1ccc(S(=O)(=O)N2CCCCN3[C@H](C2)[C@H](c2ccc(C#CC(C)C)cc2)[C@@H]3CO)cc1,inactive
16,C[C@H](CO)N1C[C@H](C)[C@H](CN(C)Cc2ccc3c(c2)OCO3)OCCCC[C@H](C)Oc2ccc(NS(=O)(=O)c3ccc(Cl)cc3)cc2C1=O,inactive
17,C[C@@H]1CCCCO[C@H](CN(C)C(=O)Cc2ccccc2)[C@H](C)CN([C@@H](C)CO)C(=O)c2cc(NC(=O)Nc3ccc(C(F)(F)F)cc3)ccc2O1,inactive
18,COc1ccc(S(=O)(=O)Nc2ccc3c(c2)C(=O)N([C@H](C)CO)C[C@@H](C)[C@H](CN(C)S(=O)(=O)c2ccc(F)cc2)OCCCC[C@H](C)O3)cc1,inactive
19,C[C@H](O)C#Cc1ccc2c(c1)O[C@@H](CN(C)Cc1ccc(-c3ccccc3)cc1)[C@@H](C)CN([C@@H](C)CO)S2(=O)=O,inactive
20,C[C@@H]1CN([C@H](C)CO)C(=O)c2cc(NC(=O)Nc3ccc(C(F)(F)F)cc3)ccc2O[C@@H](C)CCCCO[C@H]1CN(C)C(=O)Nc1ccc(F)cc1,inactive

row,SMILES,outcome
1,C[C@H]1CN([C@@H](C)CO)C(=O)c2ccccc2-c2ccccc2CO[C@H]1CN(C)S(=O)(=O)c1ccc(C(F)(F)F)cc1,inactive
2,C[C@@H]1CN([C@@H](C)CO)C(=O)Cc2cc(NC(=O)Nc3ccc(F)cc3)ccc2O[C@H]1CN(C)Cc1ccc(Cl)c(Cl)c1,inactive
3,C[C@@H]1CN([C@@H](C)CO)S(=O)(=O)c2ccc(C#C[C@@H](C)O)cc2O[C@@H]1CN(C)Cc1ccc(-c2ccccc2)cc1,inactive
4,Cc1ccc(S(=O)(=O)N(C)C[C@H]2Oc3ccc(NC(=O)Nc4ccc(C(F)(F)F)cc4)cc3CC(=O)N([C@H](C)CO)C[C@@H]2C)cc1,inactive
5,C[C@@H]1CN([C@H](C)CO)C(=O)c2cc(NC(=O)Nc3ccc(F)cc3)ccc2O[C@@H](C)CCCCO[C@H]1CN(C)C(=O)Nc1ccc(F)cc1,inactive
6,C[C@@H]1CCCCO[C@@H](CN(C)C(=O)Nc2ccc(C(F)(F)F)cc2)[C@H](C)CN([C@H](C)CO)C(=O)c2cc(NS(=O)(=O)c3ccccc3)ccc2O1,inactive
7,CN1c2ccc(-c3ccc(C#N)cc3)cc2[C@@H]2[C@@H](CCN2C(=O)NC2CCCCC2)[C@@H]1CO,inactive
8,CN1c2ccc(C3=CCCCC3)cc2[C@H]2[C@H](CCN2C(=O)NC2CCCCC2)[C@@H]1CO,inactive
9,C[C@@H]1CCCCO[C@@H](CN(C)Cc2ccc(Cl)c(Cl)c2)[C@H](C)CN([C@H](C)CO)C(=O)c2cc(NS(=O)(=O)c3ccc(F)cc3)ccc2O1,inactive
10,C[C@@H]1CN([C@@H](C)CO)C(=O)Cc2cc(NC(=O)Nc3ccc(C(F)(F)F)cc3)ccc2O[C@H]1CN(C)Cc1ccc(Oc2ccccc2)cc1,inactive
11,Cc1ccc(S(=O)(=O)Nc2ccc3c(c2)C(=O)N([C@@H](C)CO)C[C@H](C)[C@H](CN(C)Cc2ccc(C(F)(F)F)cc2)OCCCC[C@@H](C)O3)cc1,inactive
12,CCCC#Cc1ccc2c(c1)O[C@H](CN(C)Cc1ccccc1)[C@@H](C)CN([C@H](C)CO)S2(=O)=O,inactive
13,Cc1ccc(S(=O)(=O)N(C)C[C@@H]2OCCCC[C@H](C)Oc3ccc(NS(=O)(=O)c4ccc(F)cc4)cc3C(=O)N([C@H](C)CO)C[C@H]2C)cc1,inactive
14,COc1ccc(S(=O)(=O)N(C)C[C@H]2Oc3ccc(NC(=O)Nc4ccc(C(F)(F)F)cc4)cc3CC(=O)N([C@H](C)CO)C[C@@H]2C)cc1,inactive
15,CNC[C@@H]1Oc2cc(C#CC3CCCCC3)ccc2S(=O)(=O)N([C@@H](C)CO)C[C@@H]1C,inactive
16,C[C@@H]1CCCCO[C@H](CN(C)C(=O)Nc2ccc(C(F)(F)F)cc2)[C@H](C)CN([C@@H](C)CO)C(=O)c2cc(NS(=O)(=O)c3ccc(Cl)cc3)ccc2O1,inactive
17,CO[C@H]1CN(C)C(=O)c2cc(NC(=O)c3nc4ccccc4s3)ccc2OC[C@H](C)N(Cc2cccnc2)C[C@H]1C,inactive
18,C[C@H](CO)N1C[C@H](C)[C@H](CN(C)S(=O)(=O)c2cccs2)OCCCC[C@H](C)Oc2ccc(NC(=O)NC3CCCCC3)cc2C1=O,inactive
19,C[C@H](CO)N1C[C@H](C)[C@H](CN(C)C(=O)NC2CCCCC2)Oc2cc(C#Cc3cccc(F)c3)ccc2S1(=O)=O,inactive
